In PubChem BioAssay AID624167 (Sanford-Burnham Center for Chemical Genomics, 2012) one finds inhibition data, which are given here for 33 compounds.

This assay is described as follows: inhibition of PEG-3 promoter-driven reporter – cell-based, HeLa, luciferase, CREF/GAPDH counter-screen panel, dose response (AID 624167). The conditions noted are these: CREF/GAPDH counter-screens; run 1, dose range 1, at 100 µM (top of the series). On the technique in general: A counterscreen serves to expose hits that act by an unwanted route or on another target.
As usually defined, the inhibition is the relative decrease from the control value, in per cent. On to `Clc1ccccc1/C=C/c1nc(-c2ccccn2)no1`, for which the inhibition is 97.4%.

`O=C(CCSc1nc2ccccc2s1)N/N=C/c1c(O)ccc2ccccc12`: the inhibition is -10.4%.

As for `COc1ccccc1Nc1nc(-c2sc(NC(=O)c3ccco3)nc2C)cs1`, the inhibition is 18%.

Turning to `COc1ccc(NC(=O)c2cc(-c3ccccn3)nc3ccccc23)cc1S(=O)(=O)N(C)C`, the inhibition came out at 48.4%.

Take `CCC(C)Cn1c(O)cc2nn(-c3nc4ccccc4s3)c(=O)c-2c1C` (stereo not drawn): the inhibition is 99.6%.

Turning to `COc1cc(/C=C2\SC(=Nc3ccccc3OC)NC2=O)ccc1O`, the inhibition was 43.9%.

Turning to `CN1C/C(=C/c2ccccc2[N+](=O)[O-])C(=O)/C(=C\c2ccccc2[N+](=O)[O-])C1`, the inhibition was found to be 50.1%.

Turning to `CN(C)c1c([N+](=O)[O-])cc(N2C(=O)C=CC2=O)cc1[N+](=O)[O-]`, the inhibition turned out to be 98.9%.

For the compound `Cc1cc(C)c2sc(NNC(=O)c3ccc(S(=O)(=O)N4CCc5ccccc5C4)cc3)nc2c1`, the inhibition is 58.6%.

Take `C=C1CC2(OC1=O)c1ccccc1CCc1ccccc12`: the inhibition is 100%.

For `Cc1nc(C)c(C(=O)N/N=C/c2cc(Br)ccc2O)s1`, the inhibition was -7.82%.

Regarding `CS(=O)(=O)c1ccc(-c2cn3cc(C(=O)O)ccc3n2)cc1`, the inhibition was 67.7%.

For the compound `O=[N+]([O-])c1nn(-c2ccc3c(c2)OCCO3)n(O)c1=Nc1ccc(Cl)cc1`, the inhibition was 78.7%.

Turning to `CS(=O)(=O)Nc1cccc(NC(=O)C2Cc3c(-c4ccccc4)ccnc3O2)c1` (stereo not drawn), the inhibition turned out to be 0.156%.

With `Cc1ccc(-n2c(N)c(C(=O)Nc3c(C)n(C)n(-c4ccccc4)c3=O)c3nc4ccccc4nc32)cc1`, the inhibition is 77.5%.

For `CC(=O)c1cccc(-c2ccnc3c2CC(C(=O)Nc2cccc(NS(C)(=O)=O)c2)O3)c1` (stereo not drawn), the inhibition is 51.4%.

As for `CCCC(=O)NC(c1ccccc1)c1ccc2cccnc2c1O` (stereo not drawn), the inhibition is 26.9%.

For `CS(=O)(=O)c1ccc(-c2sc3ccccc3c2C#CCCO)cc1`, the inhibition came to 90.1%.

With `O=C(Nc1ccccc1C(=O)Nc1nnc(C(F)(F)F)s1)c1ccccc1`, the inhibition was found to be 60.8%.

As for `CC(C)(C)c1ccc(Cn2c(=O)cnc3ccccc32)cc1`, the inhibition was 88.2%.

Consider `Cc1ccc(C(C[N+](=O)[O-])Sc2ccc(N)cc2)cc1` (stereo not drawn), for which the inhibition amounted to 98.3%.

As to `O=C(O)c1ccc(N/N=C/c2ccc3c(c2)OCO3)cc1`, the inhibition is 96.9%.

`CCC(c1ccc(O)c(O)c1)C(CC)c1ccc(O)c(O)c1` (stereo not drawn): the inhibition is 99%.

Turning to `Cc1cccc(OCC(=O)NCC(=O)N/N=C/c2cc(Br)cc(Br)c2O)c1`, the inhibition is 67.3%.

Take `COc1cc(CNCCCN2CCOCC2)cc(Br)c1OCc1ccc(Cl)cc1`: the inhibition turned out to be 99.6%.

For `CCOC(=O)c1c(SCCN2CCCCC2)n(-c2ccccc2)c(=S)n(-c2ccccc2)c1=O`, the inhibition stood at 97%.

Regarding `COC1CC(C)C(OC)c2cc(O)cc(c2O)NC(=O)C(C)=CC=CC(C)C(OC(N)=O)C(C)=CC(C)C1OC` (stereo not drawn), the inhibition worked out at 87.1%.

Turning to `Cc1ccsc1/C=N/Nc1cccc(C(=O)O)c1`, the inhibition came to 95.8%.

Turning to `CC(=O)c1ccc(-c2cnc3c(NC=O)cc(-c4ccccc4Oc4ccccc4)cn23)cc1`, the inhibition was found to be 39.3%.

In the case of `O=C(Nc1ccc(Cc2ccncc2)cc1)c1ccc([N+](=O)[O-])o1`, the inhibition is 88.7%.

`CS(=O)(=O)Nc1cccc(NC(=O)C2Cc3c(-c4cccc(F)c4)ccnc3O2)c1` (stereo not drawn): the inhibition was 74.9%.

With `CN(C)S(=O)(=O)c1ccc(-c2csc(N/N=C/c3ccc(O)cc3)n2)cc1`, the inhibition came out at 91.3%.

As to `Cc1ccc(C)c(S(=O)(=O)N2CCN(c3ncnc4sccc34)CC2)c1`, the inhibition stood at 62.6%.
